High-throughput results deposited in PubChem by several laboratories.
Most compounds without a hit are left out; they make up all but 1.4% or so of the library.
LANA-H2A inh: blocks KSHV LANA binding to histone H2A/H2B. hit rate 0.6% among 320,000. Q9QR71. cell-free LANA-H2A/H2B peptide, fluorescence polarization. AID 2629. inhibition, % (no concentration beside the values); in the data active = inhibition mostly above about 10%, no sharp cut-off; inactive = mostly below about 6.7%
LYPLA1 inh: blocks human lysophospholipase 1, a PME1 counter-screen; O75608; AID 2174; inhibition, % at 5.9 µM; hit rate 0.16% among 320,000; recombinant LYPLA1, FP-Rh probe fluorescence polarization;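 active = inhibition above the mean of all tested compounds plus 3 SD, set per campaign, cut at about 14% in these data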;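 note: inhibitors block serine hydrolase probe labeling of LYPLA1 so polarization falls; 0% = enzyme with DMSO and 100% = wells lacking LYPLA1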
Target sequence (O75608 whole entry, looked up): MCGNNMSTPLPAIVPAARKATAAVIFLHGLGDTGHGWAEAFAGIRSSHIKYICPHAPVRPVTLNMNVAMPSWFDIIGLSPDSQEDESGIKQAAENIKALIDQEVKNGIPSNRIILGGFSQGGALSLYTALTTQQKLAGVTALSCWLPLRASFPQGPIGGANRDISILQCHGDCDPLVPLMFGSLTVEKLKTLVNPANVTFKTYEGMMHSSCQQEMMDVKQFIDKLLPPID
EBNA-1 inhibitor: blocks EBNA-1 binding to DNA; EBNA-1 DNA binding, fluorescence polarization; inhibition, % at 14.8 µM; hit rate 0.34% among 300,000; AID 1950; in the data active = inhibition above about 28%
LYPLA2 counter: counter-screen for PME1 inhibitors: inhibitors of human LYPLA2 | recombinant LYPLA2, FP-Rh probe fluorescence polarization | hit rate 0.38% among 320,000 | AID 2177 | inhibition, % at 5.9 µM;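 active = inhibition above the screen-wide mean plus 3 SD, limit set per campaign, cut at about 26% in these data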;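 note: 0% = LYPLA2 with DMSO and 100% = wells lacking LYPLA2 enzyme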
ZTA DNA inh: ZTA (EBV) inhibition in EBNA-1 counter-screen; ZTA-DNA binding, fluorescence polarization; inhibition, % at 11 µM; hit rate 0.15% among 320,000; in the data active = inhibition above about 33%
Target sequence (P03206 whole entry, looked up): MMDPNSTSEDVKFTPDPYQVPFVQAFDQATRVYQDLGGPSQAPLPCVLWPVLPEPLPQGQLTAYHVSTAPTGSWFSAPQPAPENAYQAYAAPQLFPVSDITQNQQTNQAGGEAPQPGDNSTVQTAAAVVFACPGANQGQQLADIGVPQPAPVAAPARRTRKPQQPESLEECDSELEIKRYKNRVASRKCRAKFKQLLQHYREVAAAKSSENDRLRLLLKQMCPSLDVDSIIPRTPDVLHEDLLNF
* = called active by the depositor; x = no result given; + = active, no number.

SMILES	LANA-H2A inh	LYPLA1 inh	EBNA-1 inhibitor	LYPLA2 counter	ZTA DNA inh
CC(=O)Nc1ccc(OCC(=O)Nc2ccc(Cl)c(S(=O)(=O)N3CCOCC3)c2)cc1	-4	x	x	x	x
O=S(=O)(c1cnc[nH]1)N1CCN(c2ccc(F)cc2)CC1	111*	0	-6	-6	-11
O=C(c1ccsc1)N1CCCC(N2CCN(c3cccc(C(F)(F)F)c3)CC2)C1 (stereo unspecified)	0	3	-4	3	-6
COC(=O)c1ccc(NC2CC(=O)N(c3ccccc3C)C2=O)cc1 (stereo unspecified)	3	-1	3	2	1
CC(NCC1(N2CCOCC2)CCCCC1)C(=O)Nc1ccc(Cl)cc1Cl (stereo unspecified)	-2	0	8	-2	17
N#Cc1ccccc1NC(=O)CSc1nnc(-c2ccncc2)o1	13*	1	-3	8	-13
CCN(C[C@H]1N[C@@](Cc2ccccc2)(C(=O)OC)[C@H]2C(=O)N(C)C(=O)[C@@H]12)C(=O)NC(C)C	+	x	x	x	x
COc1ccc(S(=O)(=O)N2CCOCC2)cc1NC(=O)c1cc(=O)[nH]c2ccccc12	5	-3	x	-1	1
COc1cccc(NC(=O)C(=O)NCCC2CCCCN2S(=O)(=O)c2cccs2)c1 (stereo unspecified)	x	2	-17	4	0
Nc1nc(-c2ccc3ccccc3c2)c(C2(O)C(=O)Nc3c(Br)cc(F)cc32)s1 (stereo unspecified)	-6	1	4	4	15
CC(C(=O)Nc1cc([N+](=O)[O-])ccc1Cl)N1CCN(c2ccc(O)cc2)CC1 (stereo unspecified)	11	-9	-4	-30	2
CN(C(=O)CS(=O)(=O)c1cn(CC(=O)N2CCOCC2)c2ccccc12)c1ccccc1	34*	4	2	11	-32
Cc1ccc(NC(=O)CC2OC(=O)c3ccccc32)cc1S(=O)(=O)N1CCCCCC1 (stereo unspecified)	11*	-5	x	-7	-3
Cc1cccc(Oc2ccccc2NC(=O)C2=COCCO2)c1	+	-3	x	-2	17
CCC(=O)Oc1ccc(C(=O)Nc2cccc(C(=O)NCC(C)C)c2)cc1	1	2	9	6	3
O=C(c1ccccc1F)N1CCN(S(=O)(=O)c2ccc(S(=O)(=O)N3CCCCC3)cc2)CC1	-1	-3	4	-2	15
Cc1ccc(-n2nnnc2SCC(=O)c2c(N)n(C3CC3)c(=O)[nH]c2=O)cc1	17*	5	x	-4	-15
CC(C)C(NC(=O)c1ccc(Cl)c([N+](=O)[O-])c1)C(=O)NCc1ccccn1 (stereo unspecified)	-1	x	x	x	x
CCN(C[C@H]1N[C@@](Cc2ccccc2)(C(=O)OC)[C@H]2C(=O)N(C)C(=O)[C@@H]12)S(=O)(=O)c1ccc(OC)cc1	+	x	x	x	x
CCCNC(=O)C1CCN(S(=O)(=O)c2ccc3[nH]c(=O)ccc3c2)CC1	20*	1	-1	0	-1
Cc1cccnc1NC(=O)CCC(=O)c1cccs1	25*	2	x	1	-18
COc1ccccc1N1CCN(C(=O)c2cc3ccccc3[nH]2)CC1	-5	0	-2	6	-25
O=C(NCCCN1CCCC1)Nc1cccc2ccccc12	14*	-3	-4	-1	0
COc1ccc(CN2CC(C(=O)N3CC(C)CC(C)C3)CC2=O)cc1 (stereo unspecified)	-4	-2	-2	4	-6
O=C(Nc1nc2cc3c(cc2s1)OCCO3)c1ccncc1	-4	3	5	12	2
SMILES	LANA-H2A inh	LYPLA1 inh	EBNA-1 inhibitor	LYPLA2 counter	ZTA DNA inh
CN(C)c1oc(-c2ccccc2Cl)nc1P(=O)(c1ccccc1)c1ccccc1	1	-2	-2	-3	-7
COc1cccc(Cl)c1NC(=O)N1CCN(c2ccnc3cc(Cl)ccc23)CC1	40*	-3	-6	1	-7
CS(=O)(=O)N(CCC#N)Cc1ccc(/C=C2\C(=O)Nc3ccccc32)o1	0	-1	1	-2	0
CCN(CC)c1ccc2nc3ccccc3[n+](CC)c2c1	1	2	174*	-11	+
Cc1onc(-c2c(F)cccc2Cl)c1C(=O)Nc1cccc(S(=O)(=O)N2CCOCC2)c1	9	x	x	x	x
CSc1ncccc1C(=O)NNC(=O)c1ccc(NS(=O)(=O)c2cccs2)cc1	-7	-4	-12	-3	-15
CCOC(=O)C(NC(C)=O)(NC(C)C)C(F)(F)F (stereo unspecified)	2	-3	0	-3	2
CCN(CC)C(=O)Cn1nc(-c2ccncc2)nc1SCC(=O)Nc1ccc(OC)cc1	-5	-1	-16	-6	4
CC(=O)Oc1ccc(C(=O)Nn2cnnc2)cc1	18*	-1	-5	-3	-8
O=C(CCCN1C(=O)c2cccnc2C1=O)N1CC(=O)N(CCc2ccccc2)C(=O)C1	25*	-3	5	-1	-13
CC(Oc1cccc(Cl)c1)c1ccnc2nc(/N=C/N(C)C)nn12 (stereo unspecified)	112*	-1	-8	-1	-3
Cc1cc(C)c2nc(C(F)(F)F)nc(NCCCN3CCCC3=O)c2c1	19*	3	3	-5	-22
COCCOC(=O)C1=C(C)N(c2ccccc2)C(=S)NC1c1ccccc1C(F)(F)F (stereo unspecified)	35*	-1	-8	5	2
CCOc1ccccc1C(=O)OCC(=O)Nc1ccc(N2CCCCC2)cc1	-1	-4	-6	3	-3
CC(C)(C)C(=O)Nc1ccnn1C1CCN(C(=O)c2ccc(Cl)cc2F)CC1	26*	2	3	8	2
COc1ccc(OCC(=O)Nc2ccc(S(=O)(=O)N3CCOCC3)cc2)cc1	28*	-2	1	7	16
COc1ccc2oc(C(=O)Nc3nc(C)cs3)c(C)c2c1	73*	1	x	1	16
O=C1CCCC(O)=C1C=Nc1ccc(O)cc1	17*	-6	-7	1	0
COc1ccc(C(=O)C2CCN(C(=S)NCCc3ccc(OC)c(OC)c3)CC2)cc1	2	-2	-6	19	0
Cc1nn(Cc2ccc(Cl)cc2)c(C)c1NC(=O)c1cc(-c2ccco2)on1	-1	1	-10	6	-4
COc1cccc(/C=C2\SC(=S)N(C(C)C(=O)NC3C=CS(=O)(=O)C3)C2=O)c1 (stereo unspecified)	28*	0	4	1	26
O=S(=O)(c1ccc(F)cc1)N1CCN(CC(O)COCc2cccs2)CC1 (stereo unspecified)	6	-1	-8	3	-30
NC(=O)c1ccc(Oc2cccc3cccnc23)c([N+](=O)[O-])c1	4	0	-3	10	-9
CCNC(=O)c1sc2cc(C)ccc2c1Cl	36*	2	-13	6	-38
Cc1nc(N2CCc3ccccc3C2)[nH]c(=O)c1Cc1ccccc1	11*	0	3	4	-30
